Compound activity (PubChem BioAssay)
ELG1 repair inh: inhibitors of ELG1-dependent DNA repair in HEK293T cells; Potency, µM (highest dose often 46.1 µM), for the others: at the top dose activity change, negative = inhibition, actives largely listed as inhibitors; HEK293T ELG1-luciferase reporter, luminescence, 16 h; DNA damage induced by 5-fluorouridine; AID 504467; actives 2.3% (n = 330,000); also: % is scaled to controls: 0 for no effect and ±100 for the full control effect; nearly all actives have a fitted effect of over 55% in size
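5-Fluorouridine DNA damage + compound/DMSO, 2,000 cells/well, 16 h, 37 °C/5% CO2. ONE-Glo, 30 min RT, luminescence. Readout = decrease in reporter signal.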
Gal4-VP16 FLuc: counter-screen for ROR gamma inhibitors: Gal4-VP16 reporter; AID 2546; Potency, µM (series often up to 53.6 µM), inactives show at the top dose activity, negative = inhibition, hits mostly inhibitors; actives 3.5% (n = 310,000); Drosophila S2 Gal4-VP16 UAS-luciferase, luminescence, 20 h;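 also: Gal4-VP16 expression switched on by copper sulfate through the metallothionein promoter; % is scaled to controls: 0 for no effect and ±100 for the full control effect; nearly all actives have a fitted effect of over 50% in size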
MCF10A rereplic: inducers of DNA re-replication in MCF 10A breast cells | MCF 10A DNA re-replication, Hoechst nuclear intensity, 48 h | actives 2.9% (n = 350,000) | Potency, µM (top dose mostly 46.1 µM), inactives show top-dose activity, positive = re-replication, usual class: activators; also: % of control where 0% means no effect; nearly all actives have a fitted effect of over 50% in size
SW480 rereplic: induces DNA re-replication in SW480 colon adenocarcinoma cells; SW480 DNA re-replication, Hoechst DNA content imaging, 48 h; Potency, µM (top dose mostly 46.1 µM), without a hit: at the highest dose re-replication activation, actives largely listed as activators; actives 1.8% (n = 340,000); AID 624297; also: % of control where 0% means no effect; nearly all actives have a fitted effect of over 55% in size
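First, 250 cells per well were seeded. Next, compound or vehicle (23 nL) was pinned in, plates sat 48 hr at 37 C. Finally Hoechst was added for 40 min before fluorescence scanning.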
RORg inh: blocks mouse ROR gamma transcriptional activity. actives 5.4% (n = 310,000). Potency, µM (highest dose often 53.6 µM), without a hit: at the top dose activity change, negative = inhibition, hits mostly inhibitors. Drosophila S2 Gal4-RORgamma UAS-luciferase reporter, 20 h. P51450. AID 2551; also: % is scaled to controls: 0 for no effect and ±100 for the full control effect; nearly all actives have a fitted effect of over 60% in size
Target sequence (P51450 whole entry, looked up, the tested form may be a part): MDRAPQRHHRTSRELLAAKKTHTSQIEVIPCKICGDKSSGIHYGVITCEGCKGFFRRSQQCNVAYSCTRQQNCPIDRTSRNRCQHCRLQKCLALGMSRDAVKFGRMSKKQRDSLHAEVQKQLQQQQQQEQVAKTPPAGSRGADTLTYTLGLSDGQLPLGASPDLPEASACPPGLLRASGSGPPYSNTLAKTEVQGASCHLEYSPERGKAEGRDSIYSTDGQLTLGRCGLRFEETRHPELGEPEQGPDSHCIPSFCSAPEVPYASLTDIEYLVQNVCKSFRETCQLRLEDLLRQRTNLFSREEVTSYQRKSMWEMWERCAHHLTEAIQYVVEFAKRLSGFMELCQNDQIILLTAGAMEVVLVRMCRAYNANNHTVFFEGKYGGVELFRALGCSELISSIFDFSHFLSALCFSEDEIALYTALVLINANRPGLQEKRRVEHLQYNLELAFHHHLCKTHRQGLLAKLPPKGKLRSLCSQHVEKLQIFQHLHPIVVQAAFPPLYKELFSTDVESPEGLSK
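Stably transfected Drosophila Schneider cells are the test system, with ROR gamma fused to Gal4 and luciferase under UAS control; luminescence is read after 20 hr of 700 uM copper sulfate induction at ambient temperature.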
* = called active by the depositor; [ ] = dose if it differs, or a comment. Hits are enriched below; roughly 10% of the tested compounds scored in any of these assays. Calls follow the shape of the dose curve; as a rule, active = well fitted curve in the direction sought with a large enough effect; inconclusive = small, poorly fitted or top-dose-only effect, or another doubt; inactive = no such curve, though single readings can be large; an effect the other way counts as inactive or inconclusive. Potency is read from the fitted curve at half-maximal effect.

For COC(=O)C[C@H]1C=C[C@@H](C(C(=O)OC)C(=O)OC)CN1C(C)=O the results were MCF10A rereplic -15.9% and SW480 rereplic -23.7%.
O=C(NC1CCCCC1)C(c1ccncc1)N(Cc1ccccc1)C(=O)c1ccc(-c2ccccc2)[nH]1 (centres undefined) was read as ELG1 repair inh -29.7%, Gal4-VP16 FLuc -13.2%, MCF10A rereplic inconclusive, SW480 rereplic inconclusive and RORg inh 38.8%.
Screening O=C(CCCCC(=O)Nc1ccccc1Cl)Nc1ccccc1Cl returned ELG1 repair inh 6.5%, Gal4-VP16 FLuc -7.2%, MCF10A rereplic -0.9%, SW480 rereplic 2.91µM* and RORg inh -22.1%.
`CCOc1ccc(C2=CC(=O)C[C@H](c3ccc(OC)cc3)C2)cc1` gave ELG1 repair inh inconclusive, MCF10A rereplic -1.6% and SW480 rereplic -1.1%.
C=CCNC(=O)/C(C#N)=C/c1cc(Br)ccc1OC was read as ELG1 repair inh -0.6%, Gal4-VP16 FLuc inconclusive, MCF10A rereplic inconclusive, SW480 rereplic inconclusive and RORg inh 12.6µM*.
For O=C(NCC(=O)N1CCN(C(c2ccccc2)c2ccccc2)CC1)c1ccc(Br)o1 the results were ELG1 repair inh inconclusive, Gal4-VP16 FLuc 3.0%, MCF10A rereplic 1.8%, SW480 rereplic -9.3% and RORg inh -8.3%.
`Cc1[nH]c2ccccc2c1C(=O)NS(=O)(=O)Nc1ccc(F)cc1` gave ELG1 repair inh -7.8%, Gal4-VP16 FLuc 7.0%, MCF10A rereplic 1.4%, SW480 rereplic -19.9% and RORg inh 11.6%.
Screening Cc1ccc(C(C)C)c(OCC(=O)Nc2ccccc2N2CCN(C)CC2)c1 returned ELG1 repair inh inconclusive, Gal4-VP16 FLuc 12.6µM*, MCF10A rereplic inconclusive, SW480 rereplic -1.0% and RORg inh inconclusive.
For COc1ccc([C@H](NC(=O)OC(C)(C)C)C(=O)OC(C)(C)C)cc1 the results were ELG1 repair inh 25.8%, MCF10A rereplic -7.4% and SW480 rereplic -1.7%.
For CCOc1ccc(C(=O)NC(=S)Nc2cccc(S(=O)(=O)NC3=NCCC3)c2)cc1 the results were ELG1 repair inh 7.5%, Gal4-VP16 FLuc 17.9%, MCF10A rereplic 2.59µM*, SW480 rereplic inconclusive and RORg inh inconclusive.
`COC(=O)C1(C(C)=O)CC2=CC[C@@H]3C(=O)N(c4ccccc4)C(=O)[C@@H]3[C@@H]2Cc2ccccc2[C@@H]1C[N+](=O)[O-]` (some centres undefined) gave Gal4-VP16 FLuc -7.7% and RORg inh -0.1%.
Brc1ccc(-c2cn3nc4c(nc3n2)CCCC4)cc1 was read as ELG1 repair inh inconclusive, Gal4-VP16 FLuc inconclusive, MCF10A rereplic 2.3%, SW480 rereplic -3.8% and RORg inh inconclusive.
Screening Cc1cccc(NC(=O)c2nc[nH]c2C(=O)N[C@@H](Cc2ccccc2)C(=O)OC(C)(C)C)c1 returned ELG1 repair inh inconclusive, Gal4-VP16 FLuc 7.08µM*, MCF10A rereplic 3.66µM*, SW480 rereplic -8.4% and RORg inh 3.16µM*.
Screening O=S(=O)(Nc1cc2nc3ccccc3nc2n1Cc1ccccc1)c1ccc(Cl)cc1 returned ELG1 repair inh inconclusive, Gal4-VP16 FLuc inconclusive, MCF10A rereplic 7.31µM*, SW480 rereplic 10µM* and RORg inh inconclusive.
Cc1cc(/C=N/NC(=O)C(O)(c2ccccc2)c2ccccc2)c(C)n1-c1ccccc1 was read as ELG1 repair inh 9.3%, Gal4-VP16 FLuc inconclusive, MCF10A rereplic -8.8%, SW480 rereplic -29.1% and RORg inh 11.2µM*.
For CC(C)C[C@H](N)c1nnc(SCC(=O)Nc2ccc(Br)cc2)o1 the results were ELG1 repair inh 14.6%, Gal4-VP16 FLuc -9.5%, MCF10A rereplic -3.6%, SW480 rereplic inconclusive and RORg inh 12.0%.
